Measurements as given in the supplement of paper PMC8975748.

tested on: Saccharomyces cerevisiae BY4741 SeMeCo community; assay: z-score of subpopulation abundance vs DMSO median, subpopulation auxotrophic for LU; higher = larger share of this subpopulation than in DMSO controls; settings: 10 µM; 24 h; SM minimal medium; subpopulation (auxotrophy): LU
In short: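 A Saccharomyces cerevisiae BY4741 community carried four plasmids, each restoring one auxotrophy and encoding a distinct fluorescent protein. It was pre-grown overnight to OD600 1.0, diluted to 0.3, and 70 µl was added to 384-well plates acoustically predosed with library drugs (10 µM final), then grown 24 h in minimal SM medium. Cells were paraformaldehyde-fixed and imaged by automated confocal microscopy, with single-auxotroph fluorescent strains setting thresholds and autofluorescence correction. Each subpopulation's abundance was scored as a z-score against the vehicle-well median.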

Row | Compound | z-score of subpopulation abundance
1 | COC(=O)C1=C(C)NC(C)=C(C(=O)OC(C)(C)CN(C)CCC(c2ccccc2)c2ccccc2)C1c1cccc([N+](=O)[O-])c1 (stereo not given) [Lercanidipine] | 0.17
2 | NC1CCN(c2nc3c(cc2F)c(=O)c(C(=O)O)cn3-c2ccc(F)cc2F)C1 (stereo not given) [Tosufloxacin p-Toluenesulfonate Hydrate] | -0.88
3 | CC1(C)S[C@@H]2[C@H](NC(=O)[C@H](N)c3ccc(O)cc3)C(=O)N2[C@H]1C(=O)O [Amoxicillin] | 0.41
4 | CCC1=C(C)CN(C(=O)NCCc2ccc(S(=O)(=O)NC(=O)N[C@H]3CC[C@H](C)CC3)cc2)C1=O [Glimepiride] | -0.1
5 | O=C(O)c1ccccc1C(=O)Nc1ccc(S(=O)(=O)Nc2nccs2)cc1 [Phthalylsulfathiazole] | -0.05
6 | Clc1ccc(CCC(Cn2ccnc2)Sc2c(Cl)cccc2Cl)cc1 (stereo not given) [Butoconazole] | -0.9
7 | Cc1ccc(Sc2ccccc2N2CCNCC2)c(C)c1 [Vortioxetine] | -0.19
8 | CN(Cc1cnc2nc(N)nc(N)c2n1)c1ccc(C(=O)N[C@@H](CCC(=O)O)C(=O)O)cc1 [Methotrexate disodium] | -3.33
9 | Clc1ccc(CCC(Cn2ccnc2)Sc2c(Cl)cccc2Cl)cc1 (stereo not given) [Butoconazole nitrate] | 1.13
10 | CC[C@@H]1/C=C(\C)C[C@H](C)C[C@H](OC)[C@H]2O[C@@](O)(C(=O)C(=O)N3CCCC[C@H]3C(=O)O[C@H](/C(C)=C/[C@@H]3CC[C@H](Cl)[C@H](OC)C3)[C@H](C)[C@@H](O)CC1=O)[C@H](C)C[C@@H]2OC [Pimecrolimus] | -0.41
